About 5,800 (36%) of roughly 16,000 compounds were called active. Not shown: some 23% with an inconclusive outcome. The list shows a part of the results. Values without a mark were called inactive. Calls follow the shape of the dose curve; as a rule, active = well fitted curve in the direction sought with a large enough effect; inconclusive = small, poorly fitted or top-dose-only effect, or effect the other way; inactive = no such curve, though single readings can be large or run the other way.
% is scaled to controls: 0 for no effect and ±100 for the full control effect.

Cytochrome P450 2C19 (Homo sapiens), sequence (P33261 whole entry, looked up): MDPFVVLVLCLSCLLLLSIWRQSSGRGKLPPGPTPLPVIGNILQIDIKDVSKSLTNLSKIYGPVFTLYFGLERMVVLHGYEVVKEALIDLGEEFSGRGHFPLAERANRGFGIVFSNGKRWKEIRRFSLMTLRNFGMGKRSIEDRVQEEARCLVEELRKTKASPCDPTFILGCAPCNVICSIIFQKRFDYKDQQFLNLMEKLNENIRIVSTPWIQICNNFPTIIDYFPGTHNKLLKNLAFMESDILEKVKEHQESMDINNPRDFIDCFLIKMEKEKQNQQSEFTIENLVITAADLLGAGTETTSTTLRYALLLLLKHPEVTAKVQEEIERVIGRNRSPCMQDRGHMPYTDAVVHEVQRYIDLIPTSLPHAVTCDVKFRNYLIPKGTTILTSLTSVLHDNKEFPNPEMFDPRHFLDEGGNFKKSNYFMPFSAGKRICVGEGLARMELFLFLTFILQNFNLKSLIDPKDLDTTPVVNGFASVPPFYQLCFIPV

This assay concerns the target Cytochrome P450 2C19 (Homo sapiens) (UniProt P33261). Nature of the assay: Cytochrome panel assay with activity outcomes. The following applies: recombinant CYP, pro-luciferin dealkylation, luminescence, p450-cyp2c19; series mostly up to 57.1 µM; activity, negative = inhibition: at the top concentration.
As to `CN(C)Cc1ccccc1-c1ccc2ncnc(N(C)C)c2c1`, the “activity, negative = inhibition” value is -8.91%. On the same count and under the same terms, the result for `CN(C)CCCO[C@H]1[C@@H]2OC(C)(C)O[C@@H]2O[C@@H]1[C@H](O)CO` reads -7.77% [at 25.6 µM]. As to `COc1ccc2oc(-c3ccc(C)c(NC(=O)CSc4ccc(Cl)cc4)c3)nc2c1`, the AC50 was 0.562 µM (active).

Take `CCN[C@@H]1C[C@H](C)S(=O)(=O)c2sc(S(N)(=O)=O)cc21`: the activity, negative = inhibition was -20.6% [at 25.6 µM]. The same measure, in the same setting: the result for `O=c1[nH]c(=O)n([C@@H]2C[C@H](O)[C@H](CO)O2)cc1I` reads 15.4% [at 25.6 µM]. As for `OC(COCc1ccccc1)Cn1cnc2ccccc21` (stereo not drawn), the AC50 is 14.1 µM (active). As for `COc1ccc(CO/N=C/c2c(C)[nH]c(=O)[nH]c2=O)cc1`, the “activity, negative = inhibition” value is -20%.

As for `O=c1c2ccccc2nnn1CSc1nnnn1-c1ccccc1`, the AC50 was 7.94 µM (active).

With `CS(=O)(=O)Nc1cccc(-c2ccc3ncnc(NC4CCNCC4)c3c2)c1`, the “activity, negative = inhibition” value is 3.78%.

As for `CC(C)(C)C(=O)N1CCC(O)(CS(=O)(=O)Cc2ccc(Cl)cc2)CC1`, the “activity, negative = inhibition” value was -29.6%. In the case of `COc1ccc(-c2nc3cnc(N4CCN(C)CC4)nc3n(CCC#N)c2=O)cc1`, the “activity, negative = inhibition” value was -0.278%. On the same count and under the same terms, the result for `C=CCOc1ccc(CNC(C)(C)CO)cc1OC` reads 23.4%; that for `C=CCOc1ccc(CNC(C)(C)CO)cc1OCC`, 68%.

For `Cc1nc2cnc(Oc3cccc(Cl)c3)nc2n(C[C@H]2CCCO2)c1=O`, the “activity, negative = inhibition” value was -16.9%.

`CCOc1ccc(-n2ccnc2SCC(=O)Nc2nnc(CC)s2)cc1`: the concentration at half-maximal activity (AC50) is 8.91 µM (active). Same read-out and setting: the result for `O=C(NCCOC(=O)c1ccc(C(=O)OCCNC(=O)c2cccnc2)s1)c1cccnc1` reads 7.94 µM (active). With `O=C1CCCc2ccccc2N1Cc1ccccc1Cl`, the concentration at half-maximal activity (AC50) is 1 µM (active). The same measure, in the same setting: as for `Cc1nc(C(=O)Nc2cccc(Cl)c2Cl)nn1-c1cc(OC(C)C)c(Cl)cc1Cl`, the figure is 7.08 µM (active); as for `CCOC(=O)C1=C(CSc2nc3ccccc3s2)NC(=O)NC1c1cc(C)ccc1C` (stereo not drawn), 7.94 µM (active). Consider `C/C(CCN1CCc2nc(-c3ccccc3)c(-c3ccccc3)cc2C1)=N\O[C@@H](C)CN1CCCc2nc(C)c(C)cc21`, for which the activity, negative = inhibition is -28.4% [at 11.4 µM]. On the same count and under the same terms, the result for `CCCc1nn2c(=O)c(C(c3ccc(C)cc3)c3c(O)nc4sc(CCC)nn4c3=O)c(O)nc2s1` reads -17.5%. As for `Cc1cccc(NC(=O)c2cccc(N3C(=O)C4C5CCC(C5)C4C3=O)c2)c1C` (stereo not drawn), the “activity, negative = inhibition” value was -25.3%. Still for that read-out and setting: the result for `COc1ccc(-n2c(=O)cnc3cnc(N4CCNCC4)nc32)cc1` reads -4.4%. Turning to `COc1ccc(OC)c(C2C3=C(COC3=O)Nc3cc4c(cc32)OCO4)c1` (stereo not drawn), the AC50 is 1.12 µM (active). Consider `CC(C)[C@H](CO)Nc1nc(Nc2cc(N)cc(Cl)c2)c2ncn(C(C)C)c2n1`, for which the “activity, negative = inhibition” value is -37.3%.

As for `CCN1CCCC1CNC(=O)C(=O)Nc1ccccc1OC` (stereo not drawn), the AC50 result was “inactive”.

As to `Fc1ccc(Nc2ncncc2-c2ccccc2C(F)(F)F)cc1`, the AC50 is 7.94 µM (active).

Turning to `Cc1ccc(N2CCN(CCC(=O)O)CC2)cc1`, the activity, negative = inhibition is 10.7% [at 11.4 µM].

In the case of `COC(=O)N1CCC[C@@]2(CCN(c3ccncc3)C2)C1`, the “activity, negative = inhibition” value was 15.9%.

Take `Cc1ccc(C(=O)NN2CCOCC2)cc1`: the “activity, negative = inhibition” value was 6.29%.

Take `O=C(Cc1ccccc1)Nc1nc2ccc(Cl)cc2c2nc(-c3ccco3)nn12`: the concentration at half-maximal activity (AC50) is 1.58 µM (active). Same read-out and setting: the result for `O=C1CN(C(=O)c2ccc(Br)o2)C(c2ccc(F)cc2)c2cc(Cl)ccc2N1` (stereo not drawn) reads 7.94 µM (active); that for `CCN(CC)c1ccc2c(Cl)cc(=O)oc2c1`, 11.2 µM (active). In the case of `COc1ccc(CN2C(=O)c3ccccc3C(/C=N\OCc3ccc(F)cc3)C2=O)cc1` (stereo not drawn), the AC50 was 2.51 µM (active). In the case of `Cc1ccccc1-c1nc(CS(=O)CC(=O)NCCN2CCN(Cc3ccccc3)CC2)c(C)o1` (stereo not drawn), the AC50 is 17.8 µM (active). As to `CCOc1nc(NCCc2ccc(OC)c(OC)c2)nc(NC(C)(C)CO)n1`, the concentration at half-maximal activity (AC50) is 6.31 µM (active). For `CCCCN(C(=S)Nc1ccccc1)C1CCS(=O)(=O)C1` (stereo not drawn), the “activity, negative = inhibition” value was -28.8%. With `COc1ccc(S(=O)(=O)n2ccc(-c3cnc(-c4ccccc4)s3)n2)cc1`, the AC50 was 1.58 µM (active).

For `COc1ccc(C(=O)Nc2ccc(Cl)cc2C(=O)NCCN2CCOCC2)cc1`, the AC50 is 10 µM (active). The same measure, in the same setting: as for `CC(C)CO[C@H](c1ccc2c(c1)OCO2)[C@H](C)Br`, the figure is 0.0631 µM (active); as for `COc1ccc2[nH]cc(CCNc3ncncc3-c3ccccc3C(F)(F)F)c2c1`, 0.251 µM (active). For the compound `CN(C)c1ncc2nc(CCc3ccccc3)c(=O)n(CCC#N)c2n1`, the AC50 is 10 µM (active).

As to `CC(C)C(=O)Nc1ccc(C(=O)NNC(=O)C(c2ccccc2)c2ccccc2)cc1`, the “activity, negative = inhibition” value is -14.8%. In the case of `CCC(c1nnnn1CCOC)N1CCN(C(=O)c2ccco2)CC1` (stereo not drawn), the half-maximal activity concentration (AC50) was 3.98 µM (active). For `CC(C)CC(=O)N1CCC(O)(CS(=O)(=O)Cc2ccc(Cl)cc2)CC1`, the “activity, negative = inhibition” value is -5.81%.

For `COCCn1c(=O)c(C)nc2cnc(N3CCN(C)CC3)nc21`, the “activity, negative = inhibition” value was 5.94%. `O=C(c1cnccn1)N1CCC2(CC1)CN(Cc1cc(C(F)(F)F)cc(C(F)(F)F)c1)C2`: the “activity, negative = inhibition” value is -28.5%.

On to `CCN1C(=O)[C@H]2[C@H]3[C@H](O)[C@H](O)C/C(=N/NC(=O)OCc4ccccc4)[C@@H]3CC[C@@H]2C1=O`, for which the activity, negative = inhibition was 36.5% [at 11.4 µM].

A word on the AC50: it is the concentration at which the activity in the assay is half-maximal.
